Among all 310,000 compounds or so, about 1,200 (0.39%) were called active. How the calls were made is not given here. The list is a sample of the results. Results with a measured potency or affinity are listed apart.

In the assay the target is Large T antigen (Simian virus 40) (UniProt P03070). Kind of assay: SV40 large T antigen inhibitors, biochemical (AID 1903). The note with it: SV40 large T antigen ATPase/helicase inhibition assay; at 20 µM; stronger effect = higher value.
Large T antigen (Simian virus 40), sequence (P03070 whole entry, looked up): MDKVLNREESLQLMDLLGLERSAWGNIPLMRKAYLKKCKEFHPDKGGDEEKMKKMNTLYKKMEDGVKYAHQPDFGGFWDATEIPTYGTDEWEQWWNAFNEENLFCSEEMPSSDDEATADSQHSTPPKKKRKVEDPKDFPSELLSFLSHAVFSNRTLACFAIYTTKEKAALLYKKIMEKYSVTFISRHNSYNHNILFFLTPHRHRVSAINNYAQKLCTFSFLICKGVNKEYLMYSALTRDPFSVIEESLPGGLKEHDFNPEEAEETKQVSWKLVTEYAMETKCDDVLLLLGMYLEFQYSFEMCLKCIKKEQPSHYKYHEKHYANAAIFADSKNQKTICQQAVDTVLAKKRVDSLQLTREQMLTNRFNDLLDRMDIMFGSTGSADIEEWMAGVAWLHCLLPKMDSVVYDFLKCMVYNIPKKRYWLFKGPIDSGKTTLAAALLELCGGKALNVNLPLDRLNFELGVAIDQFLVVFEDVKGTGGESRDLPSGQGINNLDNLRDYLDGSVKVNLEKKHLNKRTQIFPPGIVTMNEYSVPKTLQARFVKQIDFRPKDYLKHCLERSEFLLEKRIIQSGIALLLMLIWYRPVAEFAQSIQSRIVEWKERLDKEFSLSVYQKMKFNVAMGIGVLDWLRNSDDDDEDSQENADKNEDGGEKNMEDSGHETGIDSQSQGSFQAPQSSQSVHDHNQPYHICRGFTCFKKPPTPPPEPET
Regarding `Cc1onc(-c2ccccc2Cl)c1C(=O)OCC(=O)Nc1cccc(S(=O)(=O)N2CCOCC2)c1`, the inhibition (in general, the drop in the measured response relative to a control, in per cent) is 4.68% (inactive).
On to `C/C(=N\NC(=O)c1csc2ccccc12)c1ccc(O)cc1`, for which the inhibition was 26.5% (inactive).
For `COc1ccc(/C=N/NC(=O)CCn2cnc3ccccc32)cc1`, the inhibition is 2.3% (inactive).
As to `COc1ccc(/C=N/NC(=O)CC(=O)N/N=C/c2ccc(OC)cc2)cc1`, the inhibition was -38% (inactive).
In the case of `O=C(N/N=C/c1cccc(O)c1)c1csc2ccccc12`, the inhibition was 9.57% (inactive).
The figure for `CN(C)c1ccc(/C=N/NC(=O)C[n+]2ccccc2)cc1` is 17.6% (inactive); for `O=C(CC(=O)N/N=C/c1ccc(F)cc1)N/N=C/c1ccc(F)cc1` it is 10.6% (inactive).
Regarding `O=C(CCn1cnc2ccccc21)N/N=C/c1ccccc1O`, the inhibition is 14.7% (inactive).
In the case of `O=C(C[n+]1ccccc1)N/N=C/c1ccc(F)cc1`, the inhibition is 8.34% (inactive).
For `CC(C)Cn1cc(C(=O)N2CCN(c3ccccn3)CC2)c2c3ccccc3n(C)c2c1=O` the value was 1.5% (inactive); for `COc1nc(NC(=O)c2ccc(F)cc2)nc(OC)c1-c1ccccc1`, 6.25% (inactive).
Turning to `COc1ccc(-c2csc(NC(=O)CN3C(=O)NC4(CCCC4)C3=O)n2)cc1OC`, the inhibition was 23.8% (inactive).
In the case of `CCCOc1ccc(-c2nc(C#N)c(NCC3CCCO3)o2)cc1` (stereo not given), the inhibition was 3.05% (inactive).
In the case of `O=C(CSc1nc2ccccc2s1)NCCCN1CCOCC1`, the inhibition is -10.3% (inactive).
Consider `COc1ccc(CCC(=O)NC2=NCCS2)cc1OC`, for which the inhibition was 13.6% (inactive).
For `O=C(Nc1ccc2c(c1)OCCO2)c1ccco1` the value was 30.4% (inactive).
As for `CCOC(=O)CSc1nc2sc3c(c2c(=O)n1C1CCCCC1)CCN(C)C3`, the inhibition is 24.2% (inactive).
For `CCC(NC(=O)c1cc(COc2ccc(Cl)cc2OC)on1)c1ccncc1` (stereo not given) the value was 7.95% (inactive); for `CCn1c(CC(=O)Nc2ccc(C)c(Cl)c2)nnc1SCc1ccc(Cl)c(Cl)c1`, 2.82% (inactive).
The figure for `O=[N+]([O-])c1ccc(Cl)c2c1C1C=CCC1C(c1ccccn1)N2` (stereo not given) is 21.7% (inactive); for `CC(C)C1Nc2c(O)cc(Cl)c([N+](=O)[O-])c2C2C=CCC21` (stereo not given) it is 21.4% (inactive).
For the compound `Cc1ccc(CNC(=O)CCC2CCCN(C(=O)c3ccc4c(c3)OCO4)C2)o1` (stereo not given), the inhibition was 12.7% (inactive).
Take `CNc1nc(Nc2ccc(Br)cc2)nc(N)c1[N+](=O)[O-]`: the inhibition was 9.77% (inactive).
The figure for `N#Cc1cnc(Nc2ccc(F)cc2)nc1N` is 7.13% (inactive); for `C[C@H](CCC(=O)O)[C@H]1CC[C@H]2[C@@H]3CC[C@@H]4C[C@H](O)CC[C@]4(C)[C@H]3C[C@H](O)[C@]12C` it is 12.7% (inactive).
In the case of `C[C@H](CCC(=O)O)[C@H]1CC[C@H]2[C@@H]3[C@H](O)C[C@@H]4C[C@H](O)CC[C@]4(C)[C@H]3CC[C@]12C`, the inhibition was 19.2% (inactive).
For `Cc1nsc2nc3c(F)c(F)c(F)c(F)c3cc12`, the inhibition was 16.9% (inactive).
`Cc1c(/C=N/NC(N)=O)c2ccccn2c1C(=O)c1ccncc1`: the inhibition is 15% (inactive).
For `COc1cc(/C=C/C(=O)OCC(=O)Nc2ccc(S(=O)(=O)N3CCCC3)cc2)ccc1O` the value was 24.6% (inactive); for `COc1ccc(/C=C/C(=O)OCC(=O)Nc2ccc(S(N)(=O)=O)cc2)cc1OC`, 5.77% (inactive); for `CCCCOc1ccc(/C=C/C(=O)OCC(=O)N2CC(=O)Nc3ccccc32)cc1OCC`, 14.1% (inactive).
For the compound `COc1ccc(/C=C/C(=O)OCC(=O)N2CC(=O)Nc3ccccc32)cc1`, the inhibition is 1.89% (inactive).
With `Cc1cc(C(=O)NCCC(c2ccccc2)c2ccccc2)c(C)o1`, the inhibition is 8.32% (inactive).
For `CC1(C)Cc2cccc(Oc3cc(NN4CCCCC4)c([N+](=O)[O-])cc3[N+](=O)[O-])c2O1` the value was 1.3% (inactive); for `Cc1nn(C(C)C(=O)NCC2CCCO2)c(=O)c2cc3occc3n12` (stereo not given), -0.26% (inactive); for `COc1cc(/C=N/NC(=O)CSc2ccccn2)ccc1OC(C)C`, 14.9% (inactive).
For the compound `CCCOc1ccc(/C=N/NC(=O)CSc2ccccn2)cc1OC`, the inhibition was 3.28% (inactive).
The figure for `COc1ccc(/C=N/NC(=O)CSc2ccccn2)cc1OC` is 10.6% (inactive); for `CN(C)c1ccc(/C=N/NC(=O)CSc2ccccn2)cc1` it is 25.6% (inactive); for `CCN(C(=O)CN1C(=S)NC(C)(C)CC1C)c1ccc(C)c(C)c1` (stereo not given) it is 6.37% (inactive).
Regarding `O=C(CSc1nnc(NC(=O)c2c(F)cccc2F)s1)Nc1ccccc1F`, the inhibition is 11.2% (inactive).
Consider `CCCOc1ccccc1N1C(=O)CC(N(O)c2ccccc2)C1=O` (stereo not given), for which the inhibition is 20.6% (inactive).
Consider `CCNc1nc(NCC)nc(NC(N)=S)n1`, for which the inhibition is 1.3% (inactive).
`Cc1cc(C)c2nncn2n1`: the inhibition is 11.8% (inactive).
For `O=C(O)Cc1c[nH]c2ccccc12` the value was 10.4% (inactive).
For `NC(=O)Cc1c[nH]c2cccc(O)c12` the value was 30.1% (inactive).
For the compound `Cc1cc(C)c2c(c1)NC(c1cc3c(cc1Br)OCO3)C1CC=CC21` (stereo not given), the inhibition is 9.15% (inactive).
`O=C(O)C1Nc2c(Cl)cc(Cl)c(Cl)c2C2C=CCC12` (stereo not given): the inhibition is 31% (inactive).
As for `CCOC(=O)C1Nc2ccc(OC(F)(F)F)cc2C2C=CCC12` (stereo not given), the inhibition is 19.1% (inactive).
The figure for `Cc1ccc2c(c1)C1C=CCC1C(C(=O)NCCCN1CCOCC1)N2` (stereo not given) is 12.6% (inactive).
Turning to `CCOC(=O)C1Nc2ccc(C(=O)O)cc2C2C=CCC12` (stereo not given), the inhibition is 16.5% (inactive).
For `CCOC(=O)C1Nc2ccc(C)cc2C2C=CCC12` (stereo not given) the value was 8.94% (inactive); for `O=C(NC1CC1)C1Nc2ccc(OC(F)(F)F)cc2C2C=CCC12` (stereo not given), 6.67% (inactive).
Turning to `CCOC(=O)c1ccc2c(c1)C1C=CCC1C(C(=O)OCC)N2` (stereo not given), the inhibition was 12.4% (inactive).
In the case of `O=S(=O)(Nc1cccc(-c2ccc(N3CCCCCC3)nn2)c1)c1ccc(C(F)(F)F)cc1`, the inhibition is 2.18% (inactive).
Regarding `C#CCOCCOCCOCCNc1nc(N2CCN(C(=O)Cn3cc(CCCCN)nn3)CC2)nc(N2CCN(C(=O)[C@H](C(C)C)n3cc(CCO)nn3)CC2)n1`, the inhibition is 9.84% (inactive).
As to `CC1=C(C(=O)NCc2ccccc2)C(c2cccnc2)n2ncnc2N1` (stereo not given), the inhibition was 0.75% (inactive).
For `Cc1cc(=O)[nH]c(SCc2ccccc2)n1`, the inhibition was -3.07% (inactive).
As to `CCN(c1ccccc1)S(=O)(=O)c1ccc2ccccc2c1`, the inhibition is 1.9% (inactive).
For `COc1cccc(OC)c1C(=O)Nc1ccc([N+](=O)[O-])cn1`, the inhibition is 8.19% (inactive).
`CC(=O)c1ccc2c(c1)C1C=CCC1C(c1ccncc1)N2` (stereo not given): the inhibition is 7.95% (inactive).
For `O=C(OC1CCCCC1)c1ccc2c(c1)C1C=CCC1C(C(=O)O)N2` (stereo not given) the value was 33.8% (inactive).
As to `COc1cc(SC)ccc1C(=O)N1CCN(Cc2ccc3c(c2)OCO3)CC1`, the inhibition is 18.1% (inactive).
For `COc1ccccc1NC(=O)COC(=O)c1ccccc1C(=O)N1CCN(c2ccccc2)CC1` the value was 6.53% (inactive); for `COc1ccc(N2CCN(C(=O)c3ccc(SC)cc3OC)CC2)cc1`, 18.7% (inactive).
Turning to `COc1cc(Cl)ccc1NC(=O)COc1ccccc1C(=O)NN`, the inhibition was 6.94% (inactive).
For the compound `COc1cc(SC)ccc1C(=O)N1CCN(c2ccccc2)CC1`, the inhibition was 2.66% (inactive).
For `COc1cc(SC)ccc1C(=O)N1CCN(c2ccccc2OC)CC1`, the inhibition was 2.01% (inactive).
Take `Cc1ncc([N+](=O)[O-])n1Cc1ccc(Br)cc1`: the inhibition is 7.03% (inactive).
Turning to `CCc1cccc(C)c1NC(=O)CN(C)Cc1ccc(Br)cc1`, the inhibition was 9.47% (inactive).
As for `O=C(NCc1ccco1)C1CC(c2ccc(F)cc2)=NO1` (stereo not given), the inhibition was 6.38% (inactive).
For `COC(=O)/C(C#N)=C\c1c(OC)[nH]c2ccccc12` the value was 8.82% (inactive); for `N#C/C(=C\c1c[nH]c2ccccc12)C(N)=O`, 5.89% (inactive); for `O=C(CN(c1ccccc1F)S(=O)(=O)c1ccccc1)Nc1ccccc1C(=O)N1CCOCC1`, 11.3% (inactive).
In the case of `Cc1cccc(NC(=O)c2ccc(N3CCOCC3)c([N+](=O)[O-])c2)n1`, the inhibition was -1.72% (inactive).
The figure for `O=C(CNC(=O)c1cccc(F)c1)N/N=C/c1cccnc1` is 20.9% (inactive).
For `C=C(C)CSc1nc2c(cc1C#N)CCC2` the value was 7.26% (inactive); for `CCn1c(COc2ccc(C)cc2)nc2ccccc21`, 3.75% (inactive); for `Cc1ccc(-c2nc(N)s[n+]2-c2ccccc2)cc1`, 13.6% (inactive).
On to `Cc1ccc(-c2nc3ccccc3nc2-c2ccccc2)cc1`, for which the inhibition was 0.76% (inactive).
On to `O=C1C(Cl)=C(N2CCCCC2)C(=O)N1Cc1ccccc1`, for which the inhibition is 0.56% (inactive).
Regarding `Cc1ccc(C(=O)N/C(=C\c2sccc2C)C(=O)NCc2ccco2)cc1`, the inhibition was 7.34% (inactive).
`COc1ccc(-c2ccc(/C=C3\C(=O)N(c4ccccc4)N=C3c3ccccc3)o2)c([N+](=O)[O-])c1`: the inhibition was 2.08% (inactive).
`CC1=NOC(=O)/C1=C\c1ccc(-c2ccc(Cl)cc2Cl)o1`: the inhibition was 16.7% (inactive).
As for `O=C1/C(=C\c2ccc(-c3ccccc3[N+](=O)[O-])o2)C(c2ccccc2)=NN1c1ccccc1`, the inhibition is -3.41% (inactive).
As to `O=C(O)/C(=C\c1ccc(-c2ccccc2[N+](=O)[O-])o1)c1ccccc1`, the inhibition was 10.1% (inactive).
As to `Cc1ccc(/C=C2\C(=O)ON=C2c2ccccc2)o1`, the inhibition was -2.84% (inactive).
For the compound `Cc1ccc(C2=NOC(=O)/C2=C\c2ccccc2)cc1`, the inhibition is 59.5% (inactive).
Regarding `O=C1COc2ccc(C(=O)COC(=O)c3sc4ccccc4c3Cl)cc2N1`, the inhibition is 7.71% (inactive).
Turning to `CCOc1ccc(CN(C)CC(=O)Nc2ccc(N3CCOCC3)cc2)cc1OC`, the inhibition was 6.36% (inactive).
`CC(NC(=O)c1ccccc1F)c1ccccc1` (stereo not given): the inhibition is 3.89% (inactive).
Consider `O=C(NCCNC1CCN(Cc2ccccc2)CC1)c1cccs1`, for which the inhibition was 5.49% (inactive).
As for `O=C1CCCC(=O)C1CS(=O)(=O)c1ccccc1`, the inhibition is 14.9% (inactive).
For the compound `CCOC(=O)N1CCC(=NNc2nc3ccccc3s2)CC1`, the inhibition was 8.66% (inactive).
Regarding `CC1(C)C(=O)Nc2ccccc2N1C(=O)COC(=O)c1ccc(Cl)c(S(=O)(=O)NCc2ccccc2)c1`, the inhibition is 6.69% (inactive).

These data come from PubChem BioAssay AID1903 (Southern Research Specialized Biocontainment Screening …, 2009).
